Screening data as filed in PubChem BioAssay.
The list is not random: actives were taken first. Their share in the collection is about 4.1%.
DAX1 inh-1 – inhibitors of human orphan nuclear receptor DAX1 (NR0B1). P51843. HEK293 Gal4-DAX1 luciferase reporter, luminescence. inhibition, % at 6.75 µM. hit rate 0.99% among 340,000;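 active = inhibition above the mean over all tested compounds plus 3 SD, cut at about 4.2% in these data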;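 also: 0% = DAX1-transfected cells with DMSO and 100% = empty-vector control cells with DMSO; inhibition shows as a rise in luminescence from relieved DAX1 repression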
Target sequence (P51843 207-470 limits assumed): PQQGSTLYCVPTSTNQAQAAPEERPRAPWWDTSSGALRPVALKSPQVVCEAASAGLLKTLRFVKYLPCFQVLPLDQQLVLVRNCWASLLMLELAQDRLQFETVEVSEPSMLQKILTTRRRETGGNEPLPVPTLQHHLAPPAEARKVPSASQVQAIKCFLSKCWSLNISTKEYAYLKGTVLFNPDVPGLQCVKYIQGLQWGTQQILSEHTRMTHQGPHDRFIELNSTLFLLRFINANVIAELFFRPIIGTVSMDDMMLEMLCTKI
hcDAF12 agonist – activators of H. contortus DAF-12 nuclear receptor | AID 652067 | hit rate 1.4% among 370,000 | HEK293 hcDAF-12 lit1-tk-luc reporter, luminescence; 0% DMSO, 100% Δ7-dafachronic acid | activation, % at 6.8 µM;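 active = activation above the mean of all tested compounds plus 3 SD, cut at about 5.5% in these data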;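 also: 100% = response to 3 µM Δ7-dafachronic acid high control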
DAX1 inh-2 – blocks DAX1 repression of SF-1 activated StAR promoter; HEK293T StAR-luciferase reporter, SF-1/DAX-1 repression relief; inhibition, % at 6.8 µM; hit rate 1.1% among 370,000;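 active = inhibition above the mean over all tested compounds plus 3 SD, cut at about 3.6% in these data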;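 also: 0% = DAX-1 cells with DMSO and 100% = cells lacking DAX-1 with DMSO; higher inhibition means more luminescence from relief of DAX-1 repression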
ssDAF12 agonist – S. stercoralis DAF-12 activation, primary screen. AID 652126. activation, % at 6.8 µM. HEK293 ssDAF-12/GRIP1 lit1-tk-luc reporter, luminescence; % of 3 µM dafachronic acid response. hit rate 1% among 370,000;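 active = activation above the mean over all tested compounds plus 3 SD, cut at about 0.9% in these data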;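 also: 0% = DMSO-only wells and 100% = 3 µM delta7-dafachronic acid wells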
hgDAF-12 ag – activates the H. glycines DAF-12 receptor ligand-binding domain; activation, % at 6.8 µM; HEK293 GAL4-hgDAF12 UAS-luciferase reporter, agonist luminescence; normalized to butyrate control; hit rate 1.8% among 370,000; AID 687014;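 active = activation above a cutoff set at the mean of all screened compounds plus 3 SD, cut at about 10% in these data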;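 also: 0% = DMSO wells and 100% = sodium butyrate wells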
Starred values were filed as active, the others as inactive.

What do the screens show for `COc1ccc(Nc2n[nH]c(N)c2C(N)=O)cc1`?
DAX1 inh-1: 14.2*; hcDAF12 agonist: 0.0; DAX1 inh-2: 0.9; ssDAF12 agonist: -2.1; hgDAF-12 ag: -1.6

Results for O=C(O)/C=C/C(=O)Nc1ccc(S(=O)(=O)N2CCCC2)cc1 ?
DAX1 inh-1: 0.2; hcDAF12 agonist: 0.7; DAX1 inh-2: 0.4; ssDAF12 agonist: -0.9; hgDAF-12 ag: -1.0

What do the screens show for `CC(C)(C)OC(=O)N/N=C/c1cccc([N+](=O)[O-])c1`?
DAX1 inh-1: 1.9; hcDAF12 agonist: 3.7; DAX1 inh-2: 4.4*; ssDAF12 agonist: 0.4; hgDAF-12 ag: 11.3*

Results for C/C(=C\c1ccccc1)C(=O)Nc1cc(C)on1 ?
DAX1 inh-1: -0.2; hcDAF12 agonist: 0.8; DAX1 inh-2: 0.2; ssDAF12 agonist: -1.2; hgDAF-12 ag: 11.0*

Results for S=c1[nH]nc(-c2ccco2)n1-c1ccccc1Cl ?
DAX1 inh-1: -0.8; hcDAF12 agonist: 0.5; DAX1 inh-2: 4.3*; ssDAF12 agonist: 0.3; hgDAF-12 ag: 2.9

What do the screens show for `O=[N+]([O-])c1ccc(Cc2nnc(-c3ccc(F)cc3)o2)cc1`?
DAX1 inh-1: 2.2; hcDAF12 agonist: 4.5; DAX1 inh-2: 1.0; ssDAF12 agonist: 0.0; hgDAF-12 ag: 9.4

How did O=C(c1ccccc1)c1cc[n+]([O-])cc1 do in these assays?
DAX1 inh-1: 0.4; hcDAF12 agonist: -1.0; DAX1 inh-2: -0.3; ssDAF12 agonist: -1.5; hgDAF-12 ag: -0.4

What do the screens show for `COc1ccccc1CNC(=O)CSc1ccsc1[N+](=O)[O-]`?
DAX1 inh-1: 2.4; hcDAF12 agonist: -0.4; DAX1 inh-2: 1.9; ssDAF12 agonist: -0.3; hgDAF-12 ag: 10.9*

What do the screens show for `Cc1onc(-c2ccccc2)c1C(=O)Nc1ccc(N2CCOCC2)cc1`?
DAX1 inh-1: 0.6; hcDAF12 agonist: -1.0; DAX1 inh-2: 0.5; ssDAF12 agonist: -0.9; hgDAF-12 ag: -1.5

How did O=c1c(O)c(-c2ccccc2)oc2ccccc12 do in these assays?
DAX1 inh-1: 4.9*; hcDAF12 agonist: -2.9; DAX1 inh-2: 1.2; ssDAF12 agonist: -1.2; hgDAF-12 ag: 7.3

Results for CCCCCCP(=O)(O)c1ccccc1 ?
DAX1 inh-1: 6.1*; hcDAF12 agonist: -0.5; DAX1 inh-2: -0.4; ssDAF12 agonist: -0.9; hgDAF-12 ag: -1.3

What do the screens show for `COc1ccc(NC(=O)C(=S)NC2CCCCC2)cc1`?
DAX1 inh-1: 1.9; hcDAF12 agonist: 1.5; DAX1 inh-2: 2.9; ssDAF12 agonist: -0.7; hgDAF-12 ag: 12.2*

How did COc1cccc(CNC(=O)COC(=O)CCS(=O)(=O)c2ccc(C)cc2)c1 do in these assays?
DAX1 inh-1: 0.5; hcDAF12 agonist: -2.6; DAX1 inh-2: 0.7; ssDAF12 agonist: -0.5; hgDAF-12 ag: 1.3

How did Clc1ccccc1-c1nc2ccccc2[nH]1 do in these assays?
DAX1 inh-1: 0.8; hcDAF12 agonist: 1.5; DAX1 inh-2: 0.4; ssDAF12 agonist: -0.4; hgDAF-12 ag: 8.0

What do the screens show for `Cc1ccc(S(=O)(=O)NCCCCCCNS(=O)(=O)c2ccc(C)cc2)cc1`?
DAX1 inh-1: 1.1; hcDAF12 agonist: -2.3; DAX1 inh-2: -1.8; ssDAF12 agonist: -1.6; hgDAF-12 ag: -1.1

Results for Cc1ccc(-c2onc3ccc(Br)cc23)cc1 ?
DAX1 inh-1: 1.4; hcDAF12 agonist: 1.9; DAX1 inh-2: 1.2; ssDAF12 agonist: 0.2; hgDAF-12 ag: 0.0

What do the screens show for `Cc1cccc(C)c1NC(=O)C1(C)CN(S(C)(=O)=O)CC(=O)N1CCc1ccc(O)cc1` (stereo not drawn)?
hcDAF12 agonist: -1.4; DAX1 inh-2: -1.0; ssDAF12 agonist: 0.1; hgDAF-12 ag: -2.6

What do the screens show for `O=C(NCCc1cccs1)C1CC(c2ccc([N+](=O)[O-])cc2)=NO1` (stereo not drawn)?
DAX1 inh-1: 2.8; hcDAF12 agonist: 5.8*; DAX1 inh-2: 0.8; ssDAF12 agonist: 0.5; hgDAF-12 ag: 8.2

Results for O=C1CSC(c2cccnc2)N1Cc1ccc(Cl)cc1 (stereo not drawn) ?
DAX1 inh-1: 0.8; hcDAF12 agonist: -0.6; DAX1 inh-2: 0.1; ssDAF12 agonist: -1.4; hgDAF-12 ag: -1.5

What do the screens show for `COC(=O)C1CN(Cc2ccccc2)CCS(=O)(=O)N1Cc1cn(Cc2cccc(Cl)c2)nn1` (stereo not drawn)?
hcDAF12 agonist: 0.5; DAX1 inh-2: -1.7; ssDAF12 agonist: -1.7; hgDAF-12 ag: 0.5
